D1 ag: activates the human D1 dopamine receptor; P21728; HEK293 T-REx D1 cells, calcium flux, agonist mode; activation, % at 2 µM; hit rate 1% among 360,000; further: 0% is about no effect
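Tetracycline-induced HEK293 TREx D1 cells, force-coupled to calcium signalling, were dye-loaded with a no-wash calcium kit. Compound was pin-added after a 10 s baseline. Fluorescence was read kinetically at 1 cycle/s for 180 s, with calcium rises flagged as agonism.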
TRHR enhancer: allosteric enhancers of human TRH receptor. hit rate 0.66% among 360,000. TRHR cells, fluo-8 calcium fluorescence, EC20 TRH enhancement. enhancement, % at 2 µM. P34981; in the data active means enhancement above about 30%; further: 0% is about no effect
Target sequence (P34981 whole entry, looked up): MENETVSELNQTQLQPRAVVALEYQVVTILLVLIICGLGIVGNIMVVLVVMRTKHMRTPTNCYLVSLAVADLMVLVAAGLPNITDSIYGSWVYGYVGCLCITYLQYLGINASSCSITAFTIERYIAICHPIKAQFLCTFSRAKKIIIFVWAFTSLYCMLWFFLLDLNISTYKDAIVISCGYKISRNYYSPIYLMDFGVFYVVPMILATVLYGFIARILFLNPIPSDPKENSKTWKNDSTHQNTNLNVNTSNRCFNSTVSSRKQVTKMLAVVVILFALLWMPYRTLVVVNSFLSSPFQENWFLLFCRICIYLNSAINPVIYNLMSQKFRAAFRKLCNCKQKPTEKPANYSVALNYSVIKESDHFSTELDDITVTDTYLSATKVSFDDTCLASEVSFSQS
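TRHR-expressing cells loaded with fluo-8 calcium dye were read kinetically (ex 480/em 530) during compound addition, then stimulated with an EC20 of TRH (10 nM final). Enhancement of the Gq-mediated intracellular calcium response was scored.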
D1 PAM: enhances dopamine response at the human D1 receptor; P21728; HEK293 TREx D1 cells, calcium flux, dopamine EC20 potentiation; potentiation, % at 10 µM; hit rate 0.036% among 360,000; AID 504651; in the data active means potentiation above about 30%; further: 0% is about no effect
TRHR agonist: activates the human TRH receptor. TRHR cells, calcium flux fluo-8, FDSS agonist mode. hit rate 0.18% among 360,000. activation, % at 2 µM. P34981; further: 0% is about no effect
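In this calcium-flux screen, cells bearing human TRHR are dye-loaded with fluo-8, baselined for 10 cycles, then exposed to library compounds; positive kinetic calcium responses during the agonist phase mark hits, with TRH as control.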
D1 antag: blocks dopamine activation of the human D1 receptor; activity change, negative = inhibition, % at 10 µM; AID 504652; hit rate 3.2% among 360,000; P21728; HEK293 TREx D1 cells, calcium flux, dopamine EC80; stronger effect = lower value; in the data active means activity change below about -30%; further: on the % scale 0 is the no-effect control and ±100 the full control effect
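Tetracycline-induced HEK293 Trex D1 cells, force-coupled to calcium, dye-loaded; compounds added and read 180 s, then EC80 dopamine added and calcium flux tracked kinetically another 180 s.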
* = called active by the depositor; x = no result given; ! = a repeat was not active. Sampled rows, rich in hits. Any-hit rate of the full collection: about 4.6%. Unless noted, no stated cut-off is given here; in the data, active means activation above about 30%; inactive means the rest.

SMILES | D1 ag | TRHR enhancer | D1 PAM | TRHR agonist | D1 antag
CCCc1nc(SCC(=O)Nc2ccc(N3CCOCC3)cc2)c2ccccc2n1 | 0.8 | 2.3 | -19.7 | 0.6 | -35.6*
C=CCn1c(N)cc(=O)nc1SC(C)C(=O)Nc1ccc(C(=O)OCC)cc1 (stereo unspecified) | 4.1 | -3.6 | -3.3 | -0.1 | -35.3*
CCN1CCN(c2ccc(NC(=O)c3cccc(F)c3)cc2Cl)CC1 | 7.5 | 1.6 | -5.5 | 1.0 | -36.4*
Cc1c(Cl)cccc1NC(=O)C(CCS(C)(=O)=O)N1Cc2ccccc2C1=O (stereo unspecified) | 0.5 | -0.5 | 6.7 | 0.3 | -3.2
Cc1ccc(NS(=O)(=O)c2cc(C(=O)N3CCN(C)CC3)ccc2C)cc1 | -1.0 | -0.1 | -3.8 | 0.4 | -34.3*
CC(=O)Nc1ccc(OCCC[n+]2ccccc2)cc1 | 1.5 | 2.3 | -6.4 | 1.2 | -2.0
Cc1cc2c(cc1NS(=O)(=O)c1cccc(C#N)c1)n(C)c(=O)c(=O)n2C | 2.6 | -1.0 | -5.0 | -0.1 | 7.5
COc1ccc(CCCc2nnc(SCC(=O)Nc3ccccc3F)o2)cc1C | 15.3 | 0.5 | -1.6 | 0.6 | -30.0
COc1ccc(-c2ccc(C(=O)O)c(=O)[nH]2)cc1 | 5.3 | -2.7 | -2.5 | 0.0 | -30.1*
CN(C)c1ccc(/C=C/c2ccc3ccccc3[n+]2C)cc1 | 1.9 | -3.4 | 1.4 | -0.4 | 9.0
CCN(Cc1ccccc1)C(=O)Cn1c(=O)n(-c2cccc(C)c2)c(=O)c2c1c1cc(C)ccc1n2C | 0.5 | -3.9 | -2.1 | -0.6 | 8.7
O=C(NC1CCCCC1)c1ccc(CS(=O)Cc2ccccc2Cl)o1 (stereo unspecified) | -0.6 | -3.4 | -2.1 | -0.2 | -63.8*
COc1cccc(CNC(=O)c2ccncc2)c1 | 0.8 | 31.7* | -3.1 | 0.2 | 12.6
COc1ccc(C(=O)Nc2ccc(S(=O)(=O)Nc3cc(C)nc(C)n3)cc2)cc1OC | 4.5 | 7.5 | -4.2 | 1.3 | -5.9
CCC(C)NC(=O)Cn1ncc2c(C)n(Cc3ccc(F)cc3)c(C)c2c1=O (stereo unspecified) | 3.1 | -4.9 | -3.6 | 0.0 | -8.3
Cc1ccc(C2=Nc3ccccc3N(CC(=O)Nc3ccccc3F)C(=O)C2)cc1C | 7.1 | 11.2 | -0.7 | 1.2 | -8.2
CCN(CC(=O)NCc1ccc(Cl)cc1)C(=O)/C=C/c1ccccc1 | -0.2 | -6.1 | 1.9 | -0.3 | -31.2*
O=C1CCc2cc(S(=O)(=O)N3CCC(C(=O)Nc4nccs4)CC3)ccc2N1 | 3.5 | -3.6 | -0.3 | 0.3 | 17.4
Cc1cc(O)ccc1N/C=C1\CCCC1=O | 6.9 | 2.6 | 1.5 | 0.2 | 15.8
Cc1cccc(CNC(=O)c2ccc(C)c(-n3c(C)nc4cccnc43)c2)c1 | -0.6 | -0.6 | -1.6 | -0.8 | 0.9
CNC(=O)NC(=O)C(NC1CCCc2ccccc21)c1ccccc1 (stereo unspecified) | -0.6 | 6.2 | 11.4 | -1.2 | -33.4*
O=C(Cc1ccc(Br)cc1)Nc1cccc(-c2cn3c(n2)SCC3)c1 | 10.0 | -3.7 | -12.7 | 0.4 | -40.6*
CCCn1c2ccccc2c2cnn(CC(=O)NCCc3ccc(S(N)(=O)=O)cc3)c(=O)c21 | 2.3 | -3.1 | 3.2 | 40.3* | 11.4
CCC(Oc1ccc(F)cc1)C(=O)Nc1c(C(=O)c2ccc(C)cc2)oc2ccccc12 (stereo unspecified) | 0.1 | -6.2 | -6.6 | -0.4 | -7.0
Cc1ccc(S(=O)(=O)N2[C@@H](c3cccc(Cl)c3)C(C(=O)O)=CC[C@H]2c2ccc(C(C)C)cc2)cc1 | 6.7 | -5.6 | -12.1 | -0.4 | -35.1*
SMILES | D1 ag | TRHR enhancer | D1 PAM | TRHR agonist | D1 antag
Cc1ncsc1CCOC(=O)c1cccc([N+](=O)[O-])c1 | 7.5 | 2.1 | -8.0 | -1.5 | -32.8*!
CC1CCN(CCCNS(=O)(=O)c2cc(Br)cc3c2N(C(=O)C2CC2)CC3)CC1 | 1.0 | 32.6* | -8.3 | -0.7 | -11.9
O=C(CCC(=O)N1CCN(c2ccccc2F)CC1)N1CCN(c2ccccc2)CC1 | 8.6 | 10.6 | -3.2 | 0.4 | -61.5*
COc1cc(Cl)c(C)cc1NC(=O)c1cnn(-c2ccc(F)cc2F)c1C1CCN(C(=O)OC(C)(C)C)CC1 | 0.2 | 15.1 | -5.2 | 0.6 | -40.5*
CN(C(=O)CSc1nnc(COc2ccccc2)o1)c1ccccc1 | -0.4 | -1.4 | 0.1 | -0.3 | -0.4
COc1ccc(CNCc2ccncc2)c(OC)c1 | 6.4 | -4.5 | 4.3 | 0.8 | -9.9
O=C(Nc1ccc(-c2nc3ccccc3[nH]2)cc1)c1ccco1 | 1.0 | -11.9 | -16.1 | 0.3 | -45.8*
Cc1ccc(N2CC(NC(=O)C(=O)c3c[nH]c4ccccc34)CC2=O)cc1 (stereo unspecified) | 4.1 | 2.9 | -1.9 | 0.1 | x
COc1cc(-c2nnn(CC(=O)Nc3ccc(OC(F)(F)F)cc3)n2)cc(OC)c1OC | 1.5 | -27.3 | -3.4 | 2.6 | -32.0*
COc1cccc(-c2nc(CS(=O)(=O)CC(=O)NCc3ccc(C)cc3)c(C)o2)c1 | 6.9 | 5.0 | -2.2 | -0.4 | -0.4
O=C(C1CCC(=O)N(C2CC2)C1)N1CCC(Oc2cccc(F)c2)CC1 (stereo unspecified) | -0.7 | 2.6 | -6.2 | 0.6 | -36.7*
COc1ccccc1C(CC(=O)c1ccccc1)CC(=O)c1ccccc1 | 30.1* | -7.9 | -1.7 | 2.0 | -29.6
CC1(C)C2CCC1(CS(=O)(=O)NC1CCCC1)C(=O)C2 (stereo unspecified) | 4.0 | -3.0 | -1.0 | 0.1 | 12.0
O=c1c2cc(NC(=S)N3CCC(N4CCCCC4)CC3)ccc2nc2n1CCCCC2 | 2.9 | -7.6 | -5.0 | 0.8 | -38.2*
COc1ccc(-c2noc(-c3cccc(OC)c3OC)n2)cc1 | 7.9 | 1.2 | -4.5 | 1.2 | -15.2
CC(C)(C)OC(=O)CC(=O)NNC(=O)c1nc2ccccc2[nH]1 | 0.4 | 4.0 | 3.4 | -0.6 | -16.0
COc1ccc(S(=O)(=O)N(C)CC(=O)NC2CCCCC2)cc1Cl | 0.6 | -0.9 | 1.6 | -0.7 | -2.4
Cc1ccc(NC(=O)NCc2c(-n3cccc3)sc3c2CCCC3)c(Cl)c1 | 0.2 | -2.1 | -2.0 | -1.0 | -12.1
CN(C)CC/C=C1/c2cc(F)ccc2CSc2ccc(F)cc21 | 4.5 | 3.2 | -8.9 | 1.1 | -3.9
O=[N+]([O-])c1ccc(NC(=S)N2CCc3ccccc3C2)cc1 | 13.4 | -1.4 | -10.3 | 0.1 | -33.2*

From PubChem BioAssay
